Measurements: PubChem BioAssay (NCI)
Compounds without any hit were thinned out: in the full panel of roughly 83,000, 20% have a hit.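 Percent growth is the endpoint: 0 to 100 indicates growth inhibition (40 means 60% inhibition), 0 means no net growth, and negative values indicate cell death.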 Unmarked numbers belong to inactive results. Active and inactive are the calls of the source. Rule for the calls: active = growth percent below 10; inactive = the rest.

How the values were obtained:
Experiment in all cases: NCI-60 one-dose screen, 48 h (100 = growth as untreated, 0 = no growth, -100 = all killed)
Details in all cases: 10 µM unless noted
[1] = tested on: SR leukemia
[2] = tested on: RPMI-8226 leukemia
[3] = tested on: OVCAR-8 ovarian
[4] = tested on: OVCAR-5 ovarian
[5] = tested on: OVCAR-4 ovarian
[6] = tested on: SK-OV-3 ovarian
[7] = tested on: IGROV1 ovarian
[8] = tested on: OVCAR-3 ovarian
[9] = tested on: HS 578T breast
[10] = tested on: NCI/ADR-RES ovarian

| Structure (SMILES) | growth [1] | growth [2] | growth [3] | growth [4] | growth [5] | growth [6] | growth [7] | growth [8] | growth [9] | growth [10] |
| --- | --- | --- | --- | --- | --- | --- | --- | --- | --- | --- |
| C[C@@H](CO)[C@@H]1CCC=C2CC[C@]3(C)[C@H](CC[C@@H]4[C@@]5(C)CCCNC(C)(C)[C@@H]5CC[C@]43C)[C@H]21 | -29.9% (active) | -19.8% (active) | 67.2% | 82.9% | 48.8% | 107% | 71.3% | 69.8% | 69.8% | 80.9% |
| Cc1ccc(-c2nc([P+](c3ccccc3)(c3ccccc3)c3ccccc3)c(S(=O)(=O)c3ccc(C)cc3)o2)cc1 | -10.9% (active) | -28.2% (active) | 8.26% (active) | 25.1% | 14.2% | 64.8% | 26.4% | 0.238% (active) | -9.93% (active) | 59.5% |
| CC(=O)Oc1ccc(N2C(=O)C(Cl)=C(Nc3cccc(C(F)(F)F)c3)C2=O)cc1 | 80.4% | 77.6% | 97.9% | 91.5% | 110% | 87.9% | 97.1% | 91.9% | 107% | 97.5% |
| CC(C)c1ccc(Cc2cnc(NC(=O)c3cc(Br)cs3)s2)cc1 | 16.8% | 22.6% | 35.5% | 53.7% | 54.3% | 28.6% | 38% | 15.6% | 19.8% | 6.8% (active) |
| COc1ccc(OC)c(/C=N/Nc2ncnc3c2c(C)nn3C)c1 | 81.4% | 100% | 109% | 93.2% | 118% | 102% | 102% | 107% | 88% | 101% |
| CC/C(=C(/c1ccc(Cl)cc1)c1ccc(OCCN(C)C)cc1)c1ccc(Cl)cc1 | -6.88% (active) | 32.8% | 75.1% | 83.9% | 78% | 90% | 72.5% | 65% | 75.1% | 74.8% |
| COc1ccc(-c2cc(-c3cccnc3)nc3sc4c(=O)[nH]c(-c5ccc(Cl)cc5)nc4c23)cc1OC | 87.5% | 88.8% | 92.2% | 98.2% | 87.9% | 95.2% | 90.3% | 102% | 92% | 98% |
| CCn1cc(C(=O)NNC(=S)Nc2ccc(C)cc2)c(=O)c2ccc(C)nc21 | 104% | 98.9% | 95.6% | 107% | 102% | 106% | 95.7% | 103% | 95.8% | 95.6% |
| C=C1CC[C@@H]2[C@](C)(COC(C)=O)[C@H](OC(C)=O)CC[C@@]2(C)[C@@H]1CC(Nc1ccc(S(=O)(=O)Nc2ncccn2)cc1)C1=CCOC1=O (stereo not given in full) | -4.43% (active) | -12.7% (active) | 3.81% (active) | -1.98% (active) | 42.7% | 84.7% | 7.21% (active) | -80.6% (active) | 51.2% | 16.1% |
| CCCCCN1C(=O)/C(=c2\sc3n(c2=O)C2C(NN=3)N(CC)C(=O)N2CC)c2ccccc21 (stereo not given) | 1.69% (active) | 8.52% (active) | -53.2% (active) | -4.09% (active) | -56.7% (active) | 13.3% | 2.27% (active) | -74.5% (active) | -17.6% (active) | -11.1% (active) |
| CC(C)c1ccc(-n2c(=S)[nH]c3sc4cc(O)ccc4c3c2=O)cc1 | 102% | 100% | 102% | 100% | 111% | 112% | 91.4% | 104% | 92.4% | 103% |
| [O-]/[N+](=C\c1ccc(-n2cc(Cc3ccccc3Cc3cn(-c4ccc(/C=[N+](/[O-])c5ccccc5)cc4)nn3)nn2)cc1)c1ccccc1 | 95% | 103% | 103% | 112% | 99.3% | 106% | 95.4% | 102% | 110% | 97.6% |
| Cc1ccc2c(n1)C(=O)C(Br)=C(CC(C)C)C2=O | 17% | 53% | 97.6% | 102% | 104% | 101% | 81.5% | 53.1% | 102% | 98.4% |
| COCCn1cc(-c2nc(-c3cc4cccnc4[nH]3)cs2)c2cc(OC)ccc21 | 2.96% (active) | 27.1% | 25.3% | 26.3% | 15.6% | 21% | 24.5% | 27.6% | -4.1% (active) | 28.5% |
| CC(C)(Sc1cc(C(C)(C)C)c(OC(=O)CCCC(=O)O)c(C(C)(C)C)c1)Sc1cc(C(C)(C)C)c(OC(=O)CCCC(=O)O)c(C(C)(C)C)c1 | 61.6% | 21.9% | 36% | 76.2% | 79.6% | 91.5% | 36.6% | 21.1% | 57% | 70% |
| O=C(/C=C/c1cccc(Cl)c1)c1cccc(OCCCOc2cccc(C(=O)/C=C/c3cccc(Cl)c3)c2)c1 | 37.1% | -8.65% (active) | 98.2% | 113% | 102% | 107% | 92.7% | 102% | 105% | 99.6% |
| COc1ccc2c(c1)N(CCO)C1=C(C(=O)OC1)C2c1cccc(F)c1 (stereo not given) | 16% | 21.3% | 11% | 44.6% | 51.5% | 23.2% | 34.5% | -16.7% (active) | 34.2% | 15.6% |
| O=C1c2ccc3c4c5ccc(c24)C(=O)N1CCCOCCCCOCCCNCc1ccc(cc1)CNCCCOCCCCOCCCN(C3=O)C5=O | -10.9% (active) | 3.9% (active) | -29.6% (active) | -63.3% (active) | -97.8% (active) | 12.9% | -78.4% (active) | -27.2% (active) | 85.6% | 90% |
| NS(=O)(=O)c1ccccc1NC(=O)Nc1nc2ccccc2s1 | 94.4% | 102% | 100% | 101% | 93.3% | 97.3% | 89.1% | 108% | 100% | 99.7% |
| O=C(Nc1ccc(Oc2cccc(Cl)c2)c(Cl)c1)c1cnccn1 | 26.3% | 18.1% | 28% | 60.4% | 38.9% | 83.3% | 27% | -7.23% (active) | 18.7% | 14.8% |
| CC(C)c1ccc(C(=O)Nc2sc3c(c2C(N)=O)CCC(=O)C3)cc1 | 0.332% (active) | -37.1% (active) | 11% | 8.42% (active) | -85.4% (active) | 25.8% | 9.75% (active) | -35.7% (active) | -4.09% (active) | 1.35% (active) |
| Clc1ccc(/C=N\N=C\c2ccc(Cl)c(Cl)c2)cc1Cl | 103% | 102% | 85.7% | 66.9% | 97.9% | 87.4% | 79.5% | 119% | 106% | 77.3% |
| C=CCN=c1sc2c(n1NC(=O)c1cc3ccc1CCc1ccc(cc1)CC3)C(=O)c1ccccc1C2=O | -8.54% (active) | -27.7% (active) | 5.6% (active) | -65.7% (active) | -96.3% (active) | 55.7% | -20.5% (active) | -26.4% (active) | -9.43% (active) | -12.8% (active) |
| CCCCn1c(=O)[nH]c(N)c([C@@H]2c3c([nH]c(=O)n(CCCC)c3=O)Oc3ccc4ccccc4c32)c1=O | 9.35% (active) | 77.8% | 7.15% (active) | 92.3% | 86.2% | 85% | 1.79% (active) | -92.1% (active) | 103% | 9.83% (active) |
| Cn1cc(-c2nonc2-c2cn(C)c3ccccc23)c2ccccc21 | 16% | 14.2% | 17.4% | 35.5% | 56.1% | 18.7% | 45.9% | 0.348% (active) | 30.7% | 17.4% |
| N#C/C(=C\c1c(-c2ccccc2)[nH]c2ccccc12)C(N)=O | 9.47% (active) | 46.2% | 102% | 107% | 62.5% | 93% | 77.1% | 81.2% | 76.5% | 77.6% |
